Measured values taken from PubChem BioAssay (NCATS).
“And” between values parts separate entries of the source, which are not always exact repeats. Equal values may be shown once. Records with an inconclusive call do not appear. Some structures have more than one record in an assay (separate samples or runs), and their calls can disagree. The source made the active and inactive calls. Unless noted, the call rests on the fitted dose curve; in most records, active means well fitted curve in the direction sought with a large enough effect; inconclusive means small, poorly fitted or top-dose-only effect, or another doubt; inactive means no such curve, though single readings can be large; an effect the other way counts as inactive or inconclusive.

What was measured:
[1] = Cellular Toxicity (caspase-3) Renal Proximal Tubule (AID 667); settings: Potency: caspase-3 activation;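 further: cells exposed to compound for 16 hours at 37 °C before detection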; further: potency means the concentration at half of the fitted maximal effect
In short: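 In qHTS format, rat primary proximal tubule cells seeded at 1000 per well are exposed to compounds for 16 hours at 37 °C. An increase in Caspase-Glo 3/7 luminescence indicates caspase activation.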

[2] = biological target: Cytochrome P450 3A4 (Homo sapiens) (UniProt P08684); experiment: qHTS Assay for Inhibitors and Substrates of Cytochrome P450 3A4 (AID 884); further: nearly all actives have a fitted effect of over 50% in size; further: potency means the concentration at half of the fitted maximal effect
In short: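 20 nM human CYP3A4 with 25 uM Luciferin-PPXE (at KM) in 200 mM KPO4, preincubated 10 min with compound; NADPH regeneration started a 60 min RT reaction. Luciferin detected by luminescence, normalized to 57 uM ketoconazole as full inhibition.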

[3] = Cell Viability - LYMP2-001 (AID 921);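 further: cells exposed to compound for 24 h at 37 °C; nearly all actives have a fitted effect of over 70% in size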; further: potency means the concentration at half of the fitted maximal effect
In short: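 qHTS, 1536-well; lymphoblastoid cells, 24 hr compound, 37 C; ATP by CellTiter-Glo, 30 min RT; luminescence; Hill-fit AC50.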

[4] = MultiTox-Fluor Cytotoxicity Assay - LYMP1-001 - Dead Cells (AID 946); further: potency means the concentration at half of the fitted maximal effect
In short: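 In this qHTS, 15 uM tetraoctylammonium bromide defined 100% and DMSO defined basal activity. Lymphoblastoid cells (LYMP1-001, 2500 per well) received compound for 16 hr at 37 C before a fluorogenic dead-cell substrate readout at 485/520 nm.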

[5] = MultiTox-Fluor Cytotoxicity Assay - LYMP1-001 - Live Cells (AID 947); further: potency means the concentration at half of the fitted maximal effect
[6] = Confirmation and Secondary Assay for Modulators of Hemoglobin Beta Chain Splicing at IVS2 654 locus (AID 910);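 further: HeLa cells stably carrying EGFP split by mutant beta-globin IVS2-654 intron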
In short: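 HeLa cells stably expressing EGFP interrupted by β-globin IVS2-654 intron, seeded overnight in Opti-MEM/2% FCS, then treated 2 days at 37 °C. Restored splicing read as total peak GFP intensity per well by laser scanning cytometry (488 nm excitation, 500–520 nm emission); 500 nM antisense PNA as control.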

[7] = Confirmation and Secondary Assay for Modulators of Hemoglobin Beta Chain Splicing at IVS2 705 locus (AID 930);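 further: HeLa cells stably expressing the EGFP-705 splicing reporter; GFP fluorescence per well restored by corrected splicing of the IVS2-705 intron in EGFP; series mostly up to about 46 µM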
In short: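 Stable HeLa line with EGFP disrupted by mutant beta-globin intron 2 (705). Overnight attachment, then 2 days of compound at 37C, 5% CO2. Signal: peak GFP intensity summed over objects 5-250 µm.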

[8] = biological target: Cytochrome P450 3A4 (Homo sapiens) (UniProt P08684); experiment: qHTS Assay for Activators of Cytochrome P450 3A4 (AID 885); further: nearly all actives have a fitted effect of over 65% in size
In short: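 Quantitative HTS format: compounds preincubated with 20nM human CYP3A4 and Luciferin-PPXE substrate at KM, reaction started by NADPH regeneration, stopped after 60 min, luciferase luminescence read 20 min later.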

[9] = biological target: Guanine nucleotide-binding protein G(i) subunit alpha-1 (Homo sapiens) (UniProt P63096); experiment: qHTS Assay for Inhibitors of RGS12 GoLoco Motif Activity (Green Fluorophore) (AID 879);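 further: negative values mean loss of peptide binding seen as reduced polarization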
In short: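 Fluorescence polarization assay: 50 nM Gαi1 with 10 nM FITC-labeled RGS12 GoLoco peptide in 10 mM Tris pH 7.5, 150 mM NaCl, 0.1 mM GDP, 0.05% NP40, 10 min at room temperature with compound.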

[10] = biological target: Cytochrome P450 2C9 (Homo sapiens) (UniProt P11712); experiment: qHTS Assay for Inhibitors and Substrates of Cytochrome P450 2C9 (AID 883); further: nearly all actives have a fitted effect of over 60% in size; further: potency means the concentration at half of the fitted maximal effect
In short: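 Signal: luciferase luminescence reporting luciferin produced by CYP2C9. Conditions: 10nM enzyme, Luciferin-H 100uM at KM, 25mM KPO4, 37C, 60 min NADPH-driven reaction. Reference: 57uM sulphaphenazole as 100% inhibition.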

[11] = biological target: Cytochrome P450 2D6 (Homo sapiens) (UniProt P10635); experiment: qHTS Assay for Inhibitors and Substrates of Cytochrome P450 2D6 (AID 891); further: nearly all actives have a fitted effect of over 60% in size; further: potency means the concentration at half of the fitted maximal effect
In short: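 Human CYP2D6 (5 nM) with 30 uM Luciferin-ME EGE (at Km) in 100 mM KPO4, compound preincubated 10 min, then NADPH regeneration system for 60 min at room temperature. Luciferin read by luminescence; normalized to 1.43 uM quinidine.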

[12] = biological target: Cytochrome P450 2C19 (Homo sapiens) (UniProt P33261); experiment: qHTS Assay for Inhibitors and Substrates of Cytochrome P450 2C19 (AID 899); further: nearly all actives have a fitted effect of over 60% in size; further: potency means the concentration at half of the fitted maximal effect
In short: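 Signal comes from luciferase acting on luciferin released by CYP2C19-mediated hydroxylation of Luciferin-H EGE, 10uM (KM). Assay mix: 5nM enzyme, 50mM KPO4; 60 min at 37C with NADPH regeneration. Data normalized against 57uM ketoconazole.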

[13] = qHTS Assay for Identification of Small Molecule Agonists for Thrombopoietin (TPO) Signaling Pathway (AID 917); further: potency means the concentration at half of the fitted maximal effect
In short: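 We measured Glycoprotein IIb promoter–luciferase output in IL-3-starved Ba/F3 murine cells expressing the human TPO receptor after 24 hrs at 37 C with compounds and 26 pM TPO.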

[14] = biological target: Muscarinic acetylcholine receptor M1 (Rattus norvegicus) (UniProt P08482); experiment: qHTS Assay for Antagonists of Acetylcholine Muscarinic M1 Receptor: Measurement of IP-One Response (AID 944); further: nearly all actives have a fitted effect of over 75% in size; further: potency means the concentration at half of the fitted maximal effect
In short: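 M1-CHO (rat), 2000 cells/well, overnight recovery; cpd 10 min; carbachol EC80 (200 nM), 30 min, HEPES buffer + 50 mM LiCl pH 7.4; IP-One HTRF, Ex 337, Em 620/665 nm.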

[15] = biological target: Pyruvate kinase (Leishmania mexicana) (UniProt Q27686); experiment: qHTS Validation Assay for Inhibitors of Leishmania Mexicana Pyruvate Kinase (AID 945); further: potency means the concentration at half of the fitted maximal effect
In short: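 Mutant LmPYK (E451W), 0.2 nM, plus 0.5 mM PEP and 0.1 mM ADP in 50 mM imidazole pH 7.2 containing 0.01% Tween 20 and 0.05% BSA. Incubated 1 h at room temperature; luminescence via PKLight, normalized to DMSO.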

[16] = qHTS Assay for Identification of Small Molecule Antagonists for NFkB Signaling Pathway (AID 895; active means well fitted inhibition curve with a large enough effect in the signal ratio, with a control signal flat, not every such curve was filed as active; the % refers to the signal ratio)
In short: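 ME-180 NFkB-bla cells (beta-lactamase under NFkB response element), plated overnight, treated with compound then 10 pM TNF alpha (about EC50) for 5 hrs at 37 C. LiveBLAzer FRET read at 460/530 nm emission, 405 nm excitation.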

[17] = biological target: Muscarinic acetylcholine receptor M1 (Rattus norvegicus) (UniProt P08482); experiment: qHTS Assay for Antagonists of Acetylcholine Muscarinic M1 Receptor: Kinetic Measurement of Intracellular Calcium Response (AID 943);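 further: Fluo-4 calcium signal as peak divided by basal fluorescence over 4 min; series mostly up to about 35 µM; nearly all actives have a fitted effect of over 75% in size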
In short: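 Rat M1-CHO cells, 2000/well, overnight → Fluo-4 no-wash dye with probenecid, 1 h 37C → compound 10 min, room temp → basal read 6 s → carbachol EC80 (100 nM) → 4 min kinetic read; peak/basal.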

[18] = qHTS Assay for Identification of Small Molecule Antagonists for Thrombopoietin (TPO) Signaling Pathway (AID 918); settings: TPO-dependent cell signaling reporter, antagonist mode; further: potency means the concentration at half of the fitted maximal effect; nearly all actives have a fitted effect of over 60% in size
In short: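 Ba/F3 (murine, hTPO-R, GPIIb-luc reporter); overnight IL-3 withdrawal; cpd + TPO 26 pM final (EC50); 24 h 37 C/5% CO2; Steadylite luminescence after 10 min RT.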

Measured: Potency

Chain of Cytochrome P450 2C19 (Homo sapiens) (P33261 whole entry, looked up): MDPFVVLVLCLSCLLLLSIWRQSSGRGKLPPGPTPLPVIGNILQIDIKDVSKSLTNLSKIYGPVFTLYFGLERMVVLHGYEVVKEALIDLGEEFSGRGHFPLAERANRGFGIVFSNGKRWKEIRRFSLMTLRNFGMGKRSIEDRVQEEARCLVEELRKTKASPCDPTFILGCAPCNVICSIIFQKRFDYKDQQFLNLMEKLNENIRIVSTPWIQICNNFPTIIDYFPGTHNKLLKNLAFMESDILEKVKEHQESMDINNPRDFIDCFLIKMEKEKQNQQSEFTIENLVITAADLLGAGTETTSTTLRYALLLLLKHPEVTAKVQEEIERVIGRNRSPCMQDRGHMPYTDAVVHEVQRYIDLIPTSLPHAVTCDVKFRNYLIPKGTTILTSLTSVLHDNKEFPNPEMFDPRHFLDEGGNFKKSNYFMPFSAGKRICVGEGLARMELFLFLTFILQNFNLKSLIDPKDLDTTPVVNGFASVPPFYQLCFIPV
Chain of Cytochrome P450 2D6 (Homo sapiens) (P10635 whole entry, looked up): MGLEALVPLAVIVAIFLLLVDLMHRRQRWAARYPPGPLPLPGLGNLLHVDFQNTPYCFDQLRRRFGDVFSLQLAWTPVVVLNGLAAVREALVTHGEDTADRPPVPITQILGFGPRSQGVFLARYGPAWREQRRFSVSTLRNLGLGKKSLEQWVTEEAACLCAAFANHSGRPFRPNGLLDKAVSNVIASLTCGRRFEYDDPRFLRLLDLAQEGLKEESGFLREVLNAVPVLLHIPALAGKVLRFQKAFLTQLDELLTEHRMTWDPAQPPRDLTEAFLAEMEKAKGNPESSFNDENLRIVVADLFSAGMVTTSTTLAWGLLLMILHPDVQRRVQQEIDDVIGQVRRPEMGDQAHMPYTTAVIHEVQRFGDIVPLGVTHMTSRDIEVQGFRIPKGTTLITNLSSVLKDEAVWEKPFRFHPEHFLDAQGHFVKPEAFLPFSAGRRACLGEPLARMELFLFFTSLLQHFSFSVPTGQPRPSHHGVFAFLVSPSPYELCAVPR
Chain of Cytochrome P450 3A4 (Homo sapiens) (P08684 whole entry, looked up): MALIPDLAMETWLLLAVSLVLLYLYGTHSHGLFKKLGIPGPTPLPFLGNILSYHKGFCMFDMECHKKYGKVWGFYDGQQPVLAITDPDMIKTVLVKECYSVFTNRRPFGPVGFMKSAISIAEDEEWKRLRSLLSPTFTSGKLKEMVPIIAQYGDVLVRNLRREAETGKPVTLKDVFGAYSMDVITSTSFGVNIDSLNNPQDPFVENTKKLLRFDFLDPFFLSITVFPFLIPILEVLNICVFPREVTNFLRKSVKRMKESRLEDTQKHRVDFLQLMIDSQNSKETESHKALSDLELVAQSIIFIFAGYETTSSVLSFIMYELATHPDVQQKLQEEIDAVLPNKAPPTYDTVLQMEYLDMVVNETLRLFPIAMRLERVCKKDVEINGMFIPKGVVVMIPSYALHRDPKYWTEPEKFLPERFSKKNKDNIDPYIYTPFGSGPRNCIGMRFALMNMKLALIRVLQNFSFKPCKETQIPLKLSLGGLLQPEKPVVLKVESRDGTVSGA
Chain of Pyruvate kinase (Leishmania mexicana) (Q27686 2-499 E452W): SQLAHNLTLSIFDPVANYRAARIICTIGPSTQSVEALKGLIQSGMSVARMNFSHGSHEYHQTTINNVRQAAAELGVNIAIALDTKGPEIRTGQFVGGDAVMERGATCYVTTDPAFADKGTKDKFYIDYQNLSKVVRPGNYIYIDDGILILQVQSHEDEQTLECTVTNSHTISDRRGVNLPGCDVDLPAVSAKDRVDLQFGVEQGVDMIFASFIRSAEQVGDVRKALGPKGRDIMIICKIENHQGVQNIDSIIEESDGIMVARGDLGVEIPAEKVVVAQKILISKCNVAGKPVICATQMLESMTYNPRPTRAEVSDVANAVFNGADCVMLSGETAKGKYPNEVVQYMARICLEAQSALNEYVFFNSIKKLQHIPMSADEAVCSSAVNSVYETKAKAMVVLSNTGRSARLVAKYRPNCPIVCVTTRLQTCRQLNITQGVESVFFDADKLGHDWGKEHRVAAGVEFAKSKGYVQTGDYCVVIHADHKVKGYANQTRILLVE
Chain of Guanine nucleotide-binding protein G(i) subunit alpha-1 (Homo sapiens) (P63096 whole entry, looked up): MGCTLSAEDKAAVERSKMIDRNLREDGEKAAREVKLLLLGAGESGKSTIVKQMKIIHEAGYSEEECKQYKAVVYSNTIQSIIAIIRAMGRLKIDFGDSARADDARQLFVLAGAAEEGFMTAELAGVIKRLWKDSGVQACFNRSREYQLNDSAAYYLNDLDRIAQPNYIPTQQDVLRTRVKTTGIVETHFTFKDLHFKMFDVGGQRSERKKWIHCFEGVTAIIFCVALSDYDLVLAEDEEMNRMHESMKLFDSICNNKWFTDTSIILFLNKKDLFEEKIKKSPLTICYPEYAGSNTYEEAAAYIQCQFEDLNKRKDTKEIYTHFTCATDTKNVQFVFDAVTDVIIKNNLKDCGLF
Chain of Muscarinic acetylcholine receptor M1 (Rattus norvegicus) (P08482 whole entry, looked up): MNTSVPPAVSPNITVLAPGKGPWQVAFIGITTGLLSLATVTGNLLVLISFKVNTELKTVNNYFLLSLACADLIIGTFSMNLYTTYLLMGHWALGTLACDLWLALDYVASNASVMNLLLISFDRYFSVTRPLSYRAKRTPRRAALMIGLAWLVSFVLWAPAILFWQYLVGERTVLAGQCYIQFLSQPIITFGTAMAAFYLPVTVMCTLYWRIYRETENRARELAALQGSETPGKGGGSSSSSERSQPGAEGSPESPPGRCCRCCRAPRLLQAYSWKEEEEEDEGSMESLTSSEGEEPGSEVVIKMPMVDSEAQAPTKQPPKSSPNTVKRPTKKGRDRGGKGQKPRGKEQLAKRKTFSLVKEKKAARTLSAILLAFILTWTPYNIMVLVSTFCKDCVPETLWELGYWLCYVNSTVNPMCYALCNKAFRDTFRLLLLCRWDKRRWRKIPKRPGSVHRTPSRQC
Chain of Cytochrome P450 2C9 (Homo sapiens) (P11712 whole entry, looked up): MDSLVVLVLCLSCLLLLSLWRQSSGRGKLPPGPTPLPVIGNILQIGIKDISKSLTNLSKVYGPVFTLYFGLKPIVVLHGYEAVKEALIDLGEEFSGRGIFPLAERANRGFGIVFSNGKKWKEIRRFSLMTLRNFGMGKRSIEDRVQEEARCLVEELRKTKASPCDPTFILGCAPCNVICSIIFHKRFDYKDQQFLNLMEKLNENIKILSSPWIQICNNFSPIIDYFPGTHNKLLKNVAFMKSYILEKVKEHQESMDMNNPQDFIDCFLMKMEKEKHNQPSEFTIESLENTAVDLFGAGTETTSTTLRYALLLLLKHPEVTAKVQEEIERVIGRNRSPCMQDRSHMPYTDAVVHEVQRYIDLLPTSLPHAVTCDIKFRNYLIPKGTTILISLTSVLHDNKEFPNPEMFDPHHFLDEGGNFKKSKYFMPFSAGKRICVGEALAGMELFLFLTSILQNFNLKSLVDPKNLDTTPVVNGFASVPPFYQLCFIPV

CN(C)CCC(c1ccc(Cl)cc1)c1ccccn1 (centres undefined)
inactive: [1] | [2] | [3] | [4]

NCCO
inactive: [1] | [2] | [3] | [4] | [5]

CC1(C)S[C@@H]2[C@H](NC(=O)[C@H](N)c3ccccc3)C(=O)N2[C@H]1C(=O)O
inactive: [1] | [3] | [4] | [5]

CC(C)NCC(O)COc1cccc2ccccc12 (centres undefined)
inactive: [1] | [2] | [6] | [3] | [7] | [4] | [5]

CN(C)c1ccc(N=NS(=O)(=O)O)cc1
inactive: [1] | [2] | [3] | [4] | [5]

O=C(O)/C=C\C(=O)O
inactive: [1] | [2] | [3] | [4] | [5]

CCCOC(=O)c1ccc(O)cc1
inactive: [1] | [3] | [4] | [5]

C#C[C@]1(O)CC[C@H]2[C@@H]3CCc4cc(O)ccc4[C@H]3CC[C@@]21C
inactive: [1] | [8] | [3] | [5]

Cc1ccc(O)c(N=Nc2ccccc2)n1
12.6 µM (active) and inactive: [10]
inactive: [9] | [8] | [14]
active: [13] 79.4 nM | [15] 6310 nM
3.98 µM (active) and inactive: [11] | [12]

O=c1cc(-c2ccccc2)oc2ccccc12
inactive: [1] | [3] | [4] | [5]

Nc1ccc([N+](=O)[O-])cc1O
inactive: [1] | [2] | [3] | [4] | [5]

CN1CCC[C@H]1c1cccnc1
inactive: [1] | [3] | [4] | [5]

O=C(O)c1cc(O)c(O)c(O)c1
inactive: [1] | [2] | [6] | [3] | [7] | [4]

S=c1[nH]c2ccccc2s1
inactive: [1] | [6] | [3] | [7] | [4] | [5]

c1ccc2sc(SSc3nc4ccccc4s3)nc2c1
inactive: [1] | [2] | [3] | [4] | [5]

COc1cc(CNC(=O)CCCC/C=C/C(C)C)ccc1O
inactive: [1] | [8] | [6] | [3] | [7] | [4] | [5]
active: [2] 2510 nM

Nc1ccc(O)c([N+](=O)[O-])c1
inactive: [1] | [2] | [3] | [4] | [5]

O=C1CN(/N=C/c2ccc([N+](=O)[O-])o2)C(=O)N1
inactive: [1] | [6] | [3] | [7] | [4]

O=C(O)c1cc(=O)c2c(Cl)cc(Cl)cc2[nH]1
inactive: [9] | [10] | [2] | [11] | [16] | [12] | [6] | [13] | [7] | [15]

c1cnc2c(c1)ccc1cccnc12
inactive: [1] | [9] | [10] | [2] | [11] | [12] | [17] | [14] | [15]

COC(=O)c1c(C)[nH]c(C)c1C(=O)c1ccccc1Cc1ccccc1
inactive: [9] | [8] | [13] | [14] | [15]
active: [10] 2.51 µM | [2] 501 nM | [12] 0.1 µM

CN(C)c1ccc(C(=C2C=CC(=[N+](C)C)C=C2)c2ccccc2)cc1
active: [1] 794 nM | [3] 199 nM | [4] 501 nM | [5] 1000 nM

Oc1ccccc1O
inactive: [1] | [9] | [10] | [11] | [12] | [15] | [4] | [5]

O=C1C(SCCO)=C(SCCO)C(=O)c2ccccc21
active: [10] 12.6 µM and 5.01 µM | [11] 7.94 µM | [12] 501 nM and 79.4 nM | [18] 1260 nM | [14] 10000 nM
inactive: [9] | [8] | [17] | [15]

Nc1ccc(O)c(C(=O)O)c1
active: [12] 5.01 µM
inactive: [1] | [8] | [3] | [4] | [5]

N.N.O=C(O)C1(C(=O)O)CCC1.[Pt]
active: [10] 3.98 µM | [12] 3.98 µM
inactive: [9] | [2] | [8] | [6] | [13] | [7] | [17] | [14] | [15]
